We go through 23 compounds from PubChem BioAssay (Tox21).

Where “and” joins values, the source holds several entries; their conditions need not be identical. Identical values can stand only once. Inconclusive results are not listed. Some compounds were tested as several samples or in several runs, with calls that do not always agree. Calls of active or inactive are those of the source. Calls follow the shape of the dose curve; as a rule, active = well fitted curve in the direction sought with a large enough effect in the repeat runs; inconclusive = weak or mixed curves; inactive = no such curve, though single readings can be large; an effect the other way counts as inactive or inconclusive.

A short description of assay [1]: qHTS RealTime-Glo MT Cell Viability Assay in HEK293 cells - 0 hour (AID 1224880). Also: top concentration of the series differs between compounds; nearly all actives have a fitted effect of over 45% in size. A digest of the protocol:
(§1)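 HEK293 cells mixed with RealTime-Glo reagents (NanoLuc plus cell-permeant prosubstrate) at 600 cells/well, preincubated 5 h at 37 C/5% CO2, then given 23 nL compound in DMSO. Nonlytic luminescence from viable cells was read at 0, 8, 16, 24, 32 and 40 h.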
For orientation: In qHTS, concentration-response curves come from the screen itself.

Assay [2] is described as follows: A CellTox Green Cytotoxicity Assay to monitor cytotoxicity in HEK293 cells - 32 hour (AID 1224881). Also: nearly all actives have a fitted effect of over 40% in size. Also: potency is read from the fitted curve at half-maximal effect. A digest of the protocol:
(§2)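 HEK293 cells premixed with CellTox Green dye were seeded at 600 cells/well and left 5 h at 37 C/5% CO2 before pin transfer of 23 nL compound in DMSO. Fluorescence from dye bound to dead-cell DNA was read during 40 h treatment.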

A short description of assay [3]: A CellTox Green Cytotoxicity Assay to monitor cytotoxicity in HepG2 cells - 32 hour (AID 1224883). Also: nearly all actives have a fitted effect of over 50% in size. Also: potency is read from the fitted curve at half-maximal effect. A digest of the protocol:
(§3)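 HepG2 cells were seeded together with the CellTox Green dye at 600 cells/well, left 5 h at 37 C/5% CO2, then given compounds in DMSO. Fluorescence from dye bound to dead-cell DNA was read repeatedly over 40 h of treatment at 37 C.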

The nature of assay [4]: A CellTox Green Cytotoxicity Assay to monitor cytotoxicity in HEK293 cells - 8 hour (AID 1224884). Also: nearly all actives have a fitted effect of over 35% in size. A digest of the protocol: as §2
A short description of assay [5]: qHTS RealTime-Glo MT Cell Viability Assay in HepG2 cells - 16 hour (AID 1224885). Also: nearly all actives have a fitted effect of over 50% in size. In a few lines:
(§4)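 Viability was tracked continuously by NanoLuc luminescence from prosubstrate reduced by living HepG2 cells, at successive time points over 40 h of compound exposure. Cells with reagent were preincubated 5 h at 37 °C before compound addition.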

Assay [6] can be described thus: qHTS RealTime-Glo MT Cell Viability Assay in HEK293 cells - 24 hour (AID 1224886). Also: nearly all actives have a fitted effect of over 50% in size. Also: potency is read from the fitted curve at half-maximal effect. A digest of the protocol:
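Viability tracked continuously by luminescence as live cells reduce a prosubstrate for NanoLuc; HEK293 cells preincubated 5 h, compound-treated at 37 C, and read at 0, 8, 16, 24, 32 and 40 h.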

Assay [7] is described as follows: qHTS RealTime-Glo MT Cell Viability Assay in HEK293 cells - 8 hour (AID 1224887). Also: top concentration of the series differs between compounds; nearly all actives have a fitted effect of over 50% in size. A digest of the protocol: as §1
The nature of assay [8]: A CellTox Green Cytotoxicity Assay to monitor cytotoxicity in HEK293 cells - 16 hour (AID 1224888). Also: nearly all actives have a fitted effect of over 35% in size. In a few lines: as §2
The nature of assay [9]: qHTS RealTime-Glo MT Cell Viability Assay in HepG2 cells - 0 hour (AID 1224889). Also: nearly all actives have a fitted effect of over 50% in size. Also: potency is read from the fitted curve at half-maximal effect. In a few lines:
as §4

The nature of assay [10]: A CellTox Green Cytotoxicity Assay to monitor cytotoxicity in HepG2 cells - 0 hour (AID 1224882). Also: nearly all actives have a fitted effect of over 35% in size. A digest of the protocol:
as §3

Turning to `CC(O)COc1ccccc1` (centres undefined), the Potency result in assay [1], in assay [2], in assay [3], in assay [4], in [5] and in assay [6] was “inactive” in each case. The Potency result in assay [7], in [8] and in assay [9] was “inactive” each time.

`NC(=O)c1ccc([N+](=O)[O-])cc1Cl`: the Potency result in assay [1], in assay [2], in assay [3], in assay [4], in [5] and in [6] was “inactive” throughout. The Potency result in [7], in assay [8] and in assay [9] was “inactive” throughout.

For the compound `C[C@]12C=CC(=O)C=C1CC[C@@H]1[C@@H]2C(=O)C[C@@]2(C)[C@H]1CC[C@]2(O)C(=O)CO`, the Potency result in assay [1], in assay [2], in assay [10], in assay [3], in assay [4] and in [5] was “inactive” each time. Moreover, the Potency entry in assay [6] and in [8] was “inactive” in each case. In addition, the Potency in assay [9] was 22 µM (active) and 17.4 µM (active).

As for `C=C(C)OC(C)=O`, the Potency result in assay [1], in assay [2], in assay [10], in assay [3], in assay [4] and in [5] was “inactive” in each case. Further, the Potency result in [6], in assay [8] and in [9] was “inactive” each time.

For the compound `c1ccc2[nH]c(-c3cscn3)nc2c1`, the Potency entry in assay [1], in [2], in [10], in assay [3], in [4] and in assay [5] was “inactive” in each case. The Potency result in assay [6], in assay [8] and in assay [9] was “inactive” in each case.

Turning to `Cn1cnc2c1c(=O)[nH]c(=O)n2C`, the Potency entry in assay [1], in assay [2], in assay [10], in assay [3], in [4] and in [5] was “inactive” throughout. For the same compound, the Potency entry in assay [6], in assay [8] and in assay [9] was “inactive” in each case.

`CCc1cc(C(N)=S)ccn1`: the Potency entry in assay [1], in assay [2], in assay [10], in assay [3], in assay [4] and in assay [5] was “inactive” throughout. For the same compound, the Potency entry in assay [6], in [8] and in assay [9] was “inactive” each time.

With `CCCCOCCOCCOC(C)=O`, the Potency result in [1], in assay [2], in [3], in assay [4], in assay [5] and in [6] was “inactive” throughout. Further, the Potency entry in assay [7], in assay [8] and in assay [9] was “inactive” each time.

Consider `C#C[C@]1(O)CC[C@H]2[C@@H]3CCc4cc(O)ccc4[C@H]3CC[C@@]21C`, for which the Potency result in assay [1], in [2], in assay [10], in assay [4], in assay [5] and in assay [8] was “inactive” each time. For the same compound, the Potency entry in assay [9] was “inactive”. Also, the Potency in assay [3] was 21.7 µM (active) and 43.6 µM (active); in [6], 19.5 µM (active).

On to `O=C(O)Cc1cccc2ccccc12`, for which the Potency entry in assay [1], in [2], in assay [10], in assay [3], in assay [4] and in assay [5] was “inactive” in each case. Moreover, the Potency result in [6], in [8] and in [9] was “inactive” throughout.

As for `CC1(C)O[C@@H]2[C@@H](CO[C@@]3(COS(N)(=O)=O)OC(C)(C)O[C@@H]23)O1`, the Potency entry in [1], in assay [2], in [10], in assay [3], in assay [4] and in assay [5] was “inactive” in each case. Further, the Potency entry in assay [6], in assay [8] and in assay [9] was “inactive” throughout.

As for `COCC(C)N` (centres undefined), the Potency entry in [1], in assay [2], in [3], in assay [4], in assay [5] and in assay [6] was “inactive” each time. The Potency entry in assay [7], in [8] and in [9] was “inactive” throughout.

In the case of `C/C=C/c1ccc(O)c(OC)c1`, the Potency result in [1], in assay [2], in assay [3], in assay [4], in assay [5] and in assay [6] was “inactive” each time. The Potency entry in [7], in assay [8] and in assay [9] was “inactive” each time.

As for `Cc1ccc(O)c(-n2nc3ccccc3n2)c1`, the Potency entry in assay [1], in [2], in [10], in assay [3], in [4] and in assay [5] was “inactive” throughout. The Potency entry in assay [6], in assay [8] and in [9] was “inactive” in each case.

For the compound `N[C@@H](Cc1c[nH]c2ccccc12)C(=O)O`, the Potency result in assay [1], in [2], in assay [3], in assay [4], in assay [5] and in assay [6] was “inactive” throughout. The Potency entry in [7], in assay [8] and in assay [9] was “inactive” in each case.

In the case of `COc1ccc(O)cc1`, the Potency entry in [1], in [2], in [3], in assay [4], in assay [5] and in [6] was “inactive” throughout. The Potency entry in [7], in assay [8] and in assay [9] was “inactive” each time.

Regarding `N[C@@H](Cc1c[nH]c2ccc(O)cc12)C(=O)O`, the Potency entry in assay [1], in assay [2], in assay [10], in assay [3], in [4] and in assay [5] was “inactive” throughout. Besides, the Potency entry in assay [6], in assay [8] and in assay [9] was “inactive” throughout.

Take `C=CCOC(=O)CC(C)C`: the Potency entry in [1], in assay [2], in assay [10], in assay [3], in assay [4] and in assay [5] was “inactive” each time. For the same compound, the Potency result in assay [6], in [8] and in assay [9] was “inactive” each time.

Turning to `CC1=NN(c2ccccc2)C(=O)C1`, the Potency result in [1], in assay [2], in [10], in assay [3], in assay [4] and in assay [5] was “inactive” in each case. The Potency result in assay [6], in assay [8] and in [9] was “inactive” in each case.

Consider `C1CNCCN1`, for which the Potency entry in [1], in assay [2], in assay [3], in assay [4], in assay [5] and in [6] was “inactive” throughout. Further, the Potency entry in [8] and in assay [9] was “inactive” throughout.

As to `C#C[C@]1(O)CC[C@H]2[C@@H]3CCC4=CC(=O)CC[C@@H]4[C@H]3CC[C@@]21CC`, the Potency result in assay [1], in [4], in assay [5], in assay [7], in [8] and in assay [9] was “inactive” throughout. The Potency in [2] is 49.1 µM (active) and inactive; in assay [3], “inactive and 43.6 µM (active)”; in [6], 43.6 µM (active) and inactive.

Regarding `CCOCCO`, the Potency result in assay [1], in [2], in assay [3], in [4], in [5] and in assay [6] was “inactive” in each case. Moreover, the Potency entry in assay [8] and in assay [9] was “inactive” throughout.

As to `CCN1CCCC1=O`, the Potency entry in assay [1], in assay [2], in assay [3], in assay [4], in [5] and in assay [6] was “inactive” each time. Besides, the Potency entry in [8] and in [9] was “inactive” in each case.
